An excerpt weighted towards active compounds, which were near 2.6% of everything screened.
Bim-Mcl-1 – human Bim-Mcl-1 interaction inhibition | Q07820 | Bead-based flow cytometry, Bim peptide-Mcl-1 binding | inhibition, % at 10 µM | 190,000 compounds, 0.1% hits; in the data active = inhibition above about 40%;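 note: 0% = no compound tracer wells and 100% = peptide blocker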
14-3-3 Bad PPI – disrupts binding of bovine 14-3-3 zeta to phospho-Bad peptide; AID 781; TR-FRET 14-3-3zeta/Dy647-pBad peptide displacement, 1 h; 220,000 compounds, 0.71% hits; inhibition, % at 21.7 µM;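 active = inhibition above about 70%, limit read from the data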;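 note: 0% = full 14-3-3 plus peptide FRET controls and 100% = background without 14-3-3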
Target sequence (P63103 whole entry, looked up): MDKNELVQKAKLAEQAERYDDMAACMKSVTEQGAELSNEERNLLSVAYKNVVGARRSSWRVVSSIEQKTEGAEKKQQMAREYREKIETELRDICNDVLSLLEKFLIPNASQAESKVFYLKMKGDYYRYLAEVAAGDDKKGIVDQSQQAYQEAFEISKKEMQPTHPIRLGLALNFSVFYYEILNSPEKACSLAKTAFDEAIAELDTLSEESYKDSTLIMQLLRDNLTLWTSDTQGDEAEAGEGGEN
MCL1-BIM inh – disrupts human MCL1 binding to BIM-BH3 peptide; Q07820; GST-MCL1 / FITC-Bim-BH3 fluorescence polarization; inhibition, % at 10.9 µM; 320,000 compounds, 0.68% hits;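 active = inhibition above the mean inhibition of all tested compounds plus 3 SD, set per campaign, cut at about 40% in these data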;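 note: 0% = DMSO wells and 100% = unlabeled Bim-BH3 peptide control; higher means more loss of mP so more displacement of Bim peptide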
Mcl1 Noxa PPI – Mcl-1/Noxa interaction inhibition. 220,000 compounds, 1.5% hits. AID 1022. Q07820. inhibition, % at 21.7 µM. TR-FRET Mcl-1/Noxa peptide binding, 2 h;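 active = compounds that cut the protein-peptide binding signal by more than 50% relative to plate controls in a single-dose test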;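 note: His-tagged Mcl-1 with rhodamine Noxa BH3 peptide and terbium anti-His antibody; 0% = Mcl-1 plus Noxa peptide wells and 100% = peptide-only wells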
eIF4E-4G inh – eIF4E/eIF4G interaction inhibition in translation initiation. P63073+Q04637. TR-FRET eIF4E-eIF4GI(517-606) binding, 2 h. inhibition, % at 21.7 µM. 220,000 compounds, 0.37% hits;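 active = inhibition above about 30%, limit read from the data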;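 note: 0% = full FRET control wells and 100% = background wells lacking eIF4GI fragment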
Mcl1 Bid PPI – Mcl-1/Bid interaction inhibition; Q07820; TR-FRET Mcl-1/Bid-Dy647 peptide binding, 1536-well; inhibition, % at 21.7 µM; 220,000 compounds, 0.97% hits;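 active = compounds that cut the binding signal by more than half at the single screening dose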;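 note: His-tagged Mcl-1 with europium anti-His antibody binding Bid BH3 peptide; 0% = Mcl-1 plus peptide wells and 100% = peptide-only wells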
Numbers without * were called inactive; nt = no result given; [ ] = dose if it differs, or a comment.

SMILES	Bim-Mcl-1	14-3-3 Bad PPI	MCL1-BIM inh	Mcl1 Noxa PPI	eIF4E-4G inh	Mcl1 Bid PPI
CCOC(=O)C(Cc1ccccc1)C(=O)Nc1ccc(N(CC)CC)cc1 (configuration not stated)	-3	-6	1	60*	1	-29
O=C(O)C(CCCCNS(=O)(=O)c1ccc(F)cc1)NS(=O)(=O)c1ccc(F)cc1 (configuration not stated)	nt	nt	2	nt	nt	nt
COc1ccc(Cl)cc1C(=O)NNC(=O)CN1C(=O)C2CC=CCC2C1=O (configuration not stated)	0	-13	1	-22	-3	-9
N#Cc1ccc(OCCN2CCc3ccccc3C2)cc1	nt	nt	0	nt	nt	nt
CC(C)N1CCc2c(sc(NC(=O)c3cc4cc([N+](=O)[O-])ccc4s3)c2C(N)=O)C1	1	95*	nt	76*	4	35
O=C(O)c1cc([N+](=O)[O-])c(NCCC2=CCCCC2)c([N+](=O)[O-])c1	0	0	-4	23	-2	13
COCCn1c(SCC(=O)NCC2CCCO2)nc2c(c1=O)SCC2 (configuration not stated)	nt	nt	14	nt	nt	nt
CCCn1c(NCc2ccco2)nc2c1c(=O)n(C)c(=O)n2C	-2	-16	0	5	1	-37
COc1cc(C(=O)NCc2ccc3c(c2)OCO3)c([N+](=O)[O-])cc1OC	nt	nt	4	nt	nt	nt
S=c1[nH]nc(-c2cccc(Cl)c2)n1/N=C/c1ccc(-c2ccccc2Br)o1	nt	17	-7	72*	10	46
COc1cc(CC2COC(c3ccc(O)c(OC)c3)C2COC(C)=O)ccc1O (configuration not stated)	nt	22	24	70*	9	-72
Cn1cnnc1Sc1ccc(C(=O)OCC(=O)Nc2cc(Cl)cc(Cl)c2)cc1[N+](=O)[O-]	-4	86*[fluorescence artefact?]	-3	25	29	-48
Nc1ccc2nc(CN3CCOCC3)[nH]c2c1	0	91*	9	9	-6	46
COc1ccc(CN(C)C(=O)C2CCN(S(=O)(=O)c3cccs3)CC2)cc1F	nt	nt	-14	nt	nt	nt
CN1/C(=C\C=Nc2ccc3ccccc3c2)C(C)(C)c2ccccc21	-1	43	-5	11	-9	-17
CCCCNC(=O)c1sc(=S)n2c1[nH]c(=O)c1ccccc12	0	24	9	41	5	-1
CCN1CCN(CC(=O)Nc2cc3c(cc2C(C)=O)OCO3)CC1	2	60	8	21	2	58*
COc1cc(/C=N/NC(=O)c2ccncc2)c([N+](=O)[O-])cc1OC	nt	nt	6	nt	nt	nt
COc1ccc(CCNc2ncnc3c2[nH]c2cc(OC)c(OC)cc23)cc1OC	nt	6	-1	66*	-7	-8
O=C(CN1C(=O)/C(=C/c2cccc(Br)c2)SC1=S)Nc1cccnc1	-2	-2	6	52*	-1	6
O=c1cc(O)c2sc(Nc3ccc(Cl)c(F)c3)nc2[nH]1	nt	1	-40	51*	-2	-180
O=C(Nc1nccs1)c1cc(-c2ccccc2)nc2ccccc12	-9	26	-4	20	4	18
COc1cc(/C=N/Nc2ccccc2[N+](=O)[O-])cc(OC)c1O	2	-10	26	58*	2	-13
CN1CCN(c2nc(-c3ccccc3O)nc3ccccc23)CC1	nt	nt	1	nt	nt	nt
CN(C(=O)c1cc(-n2cnnc2)ccc1Cl)c1ccccc1	-2	5	-3	1	0	-17
SMILES	Bim-Mcl-1	14-3-3 Bad PPI	MCL1-BIM inh	Mcl1 Noxa PPI	eIF4E-4G inh	Mcl1 Bid PPI
Oc1ccccc1CNc1ccc(OC(F)(F)F)cc1	0	-2	-5	57*	5	-78
C=CCn1c(SCC(=O)Nc2sccc2C(N)=O)nc2sc(C)c(C)c2c1=O	-3	17	3	3	-12	52*
CCOC(=O)c1c(NC(=O)N/N=C/c2ccc(O)c(OC)c2)sc(C(C)=O)c1C	nt	58	0	84*	-18	71*
O=C1C2CC=C(Cl)CC2C(=O)N1CCc1c[nH]c2ccccc12 (configuration not stated)	5	0	0	19	10	-46
CN(CC(=O)Nc1cccc(F)c1)C(=O)CN1C(=O)C2CCCCC2C1=O (configuration not stated)	nt	nt	-9	nt	nt	nt
CCOP(=O)(OCC)C(NC(=O)c1cccs1)c1ccccc1 (configuration not stated)	nt	nt	3	nt	nt	nt
OC(CNCC(c1ccc(Cl)cc1Cl)c1c[nH]c2ccccc12)c1ccccc1 (configuration not stated)	0	-2	-1	9	7	-12

High-throughput results from PubChem BioAssay.
